HT1080NT lethal – kills 2HG-producing HT-1080-NT fibrosarcoma cells; actives 1.6% (n = 360,000); HT-1080-NT fibrosarcoma viability, CellTiter-Glo ATP luminescence, 48 h; Potency, µM (top dose mostly 46.1 µM), inactives show top-dose activity, negative = less viability, usual class: cytotoxic; AID 686970;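 further: NT is the 2HG producing partner of a matched IDH1 knockdown line; potency means the concentration at half of the fitted maximal effect; 0% = DMSO-treated cells and -100% = media-only wells without cells; nearly all actives have a fitted effect of over 55% in size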
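HT-1080-NT; 750 cells/well; 5% FBS RPMI; 48 h compound, 37 degrees C; CellTiter-Glo luminescence; curve fitting and curve-class assignment.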
IL1B secr inh – inhibitors of inflammasome signaling (IL-1 beta secretion). THP-1 LPS/ATP IL-1B secretion, AlphaLISA, 16 h; hits give low values. activity change, % at 57.5 µM. actives 4.7% (n = 360,000). AID 743279; in the data active means activity change below about -50%; inconclusive means mostly about -30% to -49%
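Secreted IL-1B measured by AlphaLISA bead assay after 16 h compound exposure of THP-1 cells; compounds (final up to 57.5 uM) added 1 h before LPS (250 ng/mL) and ATP (1.25 mM) stimulation; lower signal means less secretion.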
HT1080 IDH1KD tx – kills HT-1080 cells with IDH1 knockdown. HT-1080 IDH1 knockdown viability, ATP luminescence, 48 h. Potency, µM (titrated, usually from 46.1 µM), without a hit: at the highest dose activity, negative = toxicity, actives largely listed as cytotoxic. actives 2% (n = 360,000);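 further: potency means the concentration at half of the fitted maximal effect; 0% = DMSO wells and -100% = cell-free medium wells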
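Assay cells: HT-1080 with IDH1 knockdown, 750 per well, RPMI/5% FBS. Exposure: 48 h at 37 °C following 2 h pre-incubation. Read: CellTiter-Glo luminescence; fitted concentration-response, curve class assigned.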
TDP1 cell CPT – growth inhibition of DT40 Tdp1-/-;hTDP1 cells with camptothecin (screen for TDP1 inhibitors); AID 686979; chicken DT40 Tdp1-/-;hTDP1 cells + 20 nM CPT, ATP luminescence, 48 h; actives 12% (n = 420,000); Potency, µM (series often up to 46.2 µM), inactives show at the top dose activity change, negative = growth inhibition, hits mostly inhibitors; further: potency means the concentration at half of the fitted maximal effect; nearly all actives have a fitted effect of over 55% in size
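Chicken DT40 Tdp1-/- cells stably complemented with human TDP1 were seeded at 400 cells/well in medium containing 20 nM camptothecin, exposed to pin-transferred compounds, and grown at 37 °C for at least 48 hr. Viability was read as ATP luminescence.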
TDP1 cell noCPT – qHTS for Inhibitors of human tyrosyl-DNA phosphodiesterase 1 (TDP1): qHTS in cells in absence of CPT | DT40 Tdp1-/- hTDP1 cells, no CPT, ATP luminescence, 48 h | Potency, µM (top dose mostly 46.2 µM), for inactives: at the top dose activity change, negative = growth inhibition, actives largely listed as inhibitors | actives 15% (n = 420,000) | AID 686978, 2013; further: potency means the concentration at half of the fitted maximal effect; nearly all actives have a fitted effect of over 55% in size
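Luminescent ATP content (CellTiter-Glo) served as the growth readout. Knockout chicken DT40 cells expressing human TDP1 were exposed to compounds without camptothecin for a minimum 48 hr at 37 °C.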
* marks the source's active call; other numbers are inactive results; u = inconclusive; x = no result given; [ ] = another dose, or the depositor's remark. Most compounds without a hit are left out; they make up all but 19% or so of the library. Unless noted, the call rests on the fitted dose curve; in most records, active means well fitted curve in the direction sought with a large enough effect; inconclusive means small, poorly fitted or top-dose-only effect, or another doubt; inactive means no such curve, though single readings can be large; an effect the other way counts as inactive or inconclusive. Unless noted, on the % scale 0 is the no-effect control and ±100 the full control effect.

SMILES | HT1080NT lethal | IL1B secr inh | HT1080 IDH1KD tx | TDP1 cell CPT | TDP1 cell noCPT
COc1cccc(NC(=O)[C@@H](NC(=O)N2CCn3c2nc2ccccc23)C(C)C)c1 | -12% | 5 | u | -13% | 13µM*
CC(=O)Nc1ccc(-c2ccnc3c2CC(C(=O)Nc2cccc(N(C)C)c2)O3)cc1 (configuration not stated) | u | -19 | 12µM* | 18µM* | 2.6µM*
COCCn1cnc2c(c1=O)c1nc3ccccc3nc1n2/N=C/c1cccc(OC)c1 | 8% | 0 | 5% | 13µM* | 12µM*
COc1ccc(OC)c2sc(NC(=O)c3cccc(N4C(=O)CCC4=O)c3)nc12 | -4% | -18 | -13% | -7% | -10%
CN(Cc1ccc(O)cc1)C1CCCCC1 | 4% | 0 | -11% | -14% | -10%
c1ccc(CNC2=NCCCCC2)cc1 | 8% | 0 | 15% | -8% | -8%
COc1ccc(Nc2nc(-c3ccccc3)nc3ccccc23)cc1S(=O)(=O)N1CCOCC1 | u | -74* | u | 15µM* | 8.2µM*
CCN(C(=O)COc1ccc(N(C)S(=O)(=O)c2ccc(NC(C)=O)cc2)cc1)C1CCCCC1 | 15% | -19 | 8% | u | u
CCN(CC)S(=O)(=O)c1ccc2c(c1)N(CC(=O)N1CCN(c3cccc(C(F)(F)F)c3)CC1)C(=O)CO2 | x | x | x | u | 21µM*
COC(=O)Nc1ccc(SCC(=O)c2ccc(Cl)cc2)cc1 | 0% | -62* | -11% | u | u
O=S(=O)(NC1CCCC1)c1ccc(S(=O)(=O)N2CCc3ccccc32)cc1 | u | 1 | u | 16µM* | 16µM*
COc1ccc(C(C)(O)c2nc(-c3cccs3)cs2)cc1 (configuration not stated) | -23% | 0 | u | u | u
N/C(=N\OS(=O)(=O)c1ccccc1)c1ccccn1 | 8% | 20 | 13% | u | u
O=C(NCCCCc1ccccc1)c1cccc(NC(=O)C2CCCCC2)c1 | -10% | 0 | -8% | u | 26µM*
COCCCNc1ncnc2sc(C(=O)N3CCCCC3)c(C)c12 | x | x | x | -13%[9.04 µM] | u
Cc1cnc(C(=O)N(CC(C)C)c2c(N)n(CC(C)C)c(=O)[nH]c2=O)cn1 | -6% | 12 | -2% | -2% | -9%
COc1ccc(CNC(=O)c2ccc(-c3nc(CSc4ccccc4)c(C)o3)cc2)cc1OC | x | x | x | -20% | -20%
Cc1cc(C(=O)Oc2ccccc2C(=O)O)c(C)o1 | 0% | 32 | 2% | u | -12%
CC(=O)Nc1cc(C(=O)N2CCCC2)ccc1Sc1ccc(Cl)cc1 | -3% | 3 | -6% | 20µM* | u
COc1ccc(CCNC(=O)c2ccc(-c3ccc([N+](=O)[O-])cc3Cl)o2)cc1 | 2% | u | -4% | u | u
CCOc1ccc(Nc2nc3ccccc3n3nnnc23)cc1 | -5% | 21 | -3% | u | -30%
CCOC(=O)N1CCc2c(sc3c2c(=O)n(Cc2ccccc2)c(=O)n3Cc2ccc(C)cc2)C1 | 2% | 1 | 11% | u | u
COc1cccc(N(CC(=O)N2CCCC2)S(C)(=O)=O)c1 | 5% | 0 | 0% | -1% | -9%
Cc1ccccc1NC(=O)CSc1nc2ccc(NC(=O)CCc3ccccc3)cc2s1 | x | x | x | u | 9.2µM*
CC(C)C[C@H](NC(=O)c1[nH]cnc1C(=O)N[C@@H](C)C(=O)OC(C)(C)C)C(=O)OCc1ccccc1 | u | -16 | u | u | 16µM*
SMILES | HT1080NT lethal | IL1B secr inh | HT1080 IDH1KD tx | TDP1 cell CPT | TDP1 cell noCPT
O=S(=O)(c1ccc(Cl)cc1)c1nc(-c2cccs2)oc1SCc1ccccc1F | x | x | x | 16µM* | 23µM*
O=C1c2oc3ccc(F)cc3c(=O)c2C(c2cccc([N+](=O)[O-])c2)N1CCCN1CCOCC1 (configuration not stated) | x | x | x | -8% | -18%
O=C(Nc1cnn(Cc2c(Cl)cccc2Cl)c1)C(c1ccccc1)c1ccccc1 | -12% | -20 | -14% | 23µM* | 16µM*
O=C(C[n+]1ccnc2ccccc21)c1ccc(Cl)cc1 | x | x | x | 15% | u
Oc1ccc(/C=N/NC(=S)Nc2cccnc2)c(O)c1 | u | -65* | u | u | 8.2µM*
COc1ccc2c(c1)OC/C(=C\c1ccc(OC)c(O)c1)C2=O | x | x | x | 1.5µM* | 1µM*
Cc1ccc(NC(=O)Nc2c(C)n(C)n(-c3ccccc3)c2=O)cc1 | 2% | 9 | 22% | -14% | 20%
COCCN(Cc1nc2ccccc2c(=O)[nH]1)C(=O)COc1c(C)cc(Cl)cc1C | -13% | -19 | -5% | u | u
COc1ccc2c(ccc[n+]2CC(=O)c2ccc(C)cc2)c1 | 0% | -8 | -26% | u | 15µM*
Cc1ccc(CNC(=O)CCCn2nc(C)n3c(cc4sccc43)c2=O)cc1 | x | x | x | -18% | -18%
COc1cccc(-n2ccnc2SCC(=O)Nc2ccccc2)c1 | 8% | -15 | 4% | 5.8µM* | 8.2µM*
CCc1ccccc1NC(=O)Cn1c(=O)n(Cc2ccc(OC)cc2)c(=O)c2oc3ccccc3c21 | x | x | x | 9.2µM* | u
COCCN(C(=O)C(C)C)c1nnc(-c2cccc(C)c2)s1 | -4% | -53* | -8% | -6% | -21%
O=C(COC(=O)c1cccs1)Nc1ccccc1 | -4% | -1 | 1% | -6% | -9%
Fc1ccccc1CNc1nc(-c2cccnc2)nc2ccccc12 | -20% | -97* | -23% | u | 23µM*
CS(=O)(=O)c1ccc([C@@H](O)[C@@H](COC(=O)CN)NC(=O)C(Cl)Cl)cc1 | x | x | x | 6.7µM* | 3.8µM*
COC(=O)C1CCC(=O)N1C(c1ccc(OC)cc1)c1cc(OC)c(OC)c(OC)c1 (configuration not stated) | 1.2µM* | 26 | u | 1.5µM* | 1.3µM*
COc1ccc(NCC(=O)Nc2c(C)cccc2C)cc1S(=O)(=O)N1CCOCC1 | 3% | -8 | -6% | -15% | -26%
